The list is not random: actives were taken first. Their share in the collection is about 19%.
TDP1 cell CPT – growth inhibition of DT40 Tdp1-/-;hTDP1 cells with camptothecin (screen for TDP1 inhibitors); Potency, µM (series often up to 46.2 µM), without a hit: at the top dose activity change, negative = growth inhibition, usual class: inhibitors; 420,000 tested, 12% active; chicken DT40 Tdp1-/-;hTDP1 cells + 20 nM CPT, ATP luminescence, 48 h; further: potency means the concentration at half of the fitted maximal effect; on the % scale 0 is the no-effect control and ±100 the full control effect; nearly all actives have a fitted effect of over 55% in size
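Chicken DT40 Tdp1-/- cells stably complemented with human TDP1 were seeded at 400 cells/well in medium containing 20 nM camptothecin, exposed to pin-transferred compounds, and grown at 37 °C for at least 48 hr. Viability was read as ATP luminescence.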
Chronic BCR inh – inhibitors of chronic active B-cell receptor signaling | ABC-DLBCL IkBa-CBG/CBR reporter, luminescence ratio, 4 h | Potency, µM (titrated, usually from 46.1 µM), for inactives: at the highest dose activity change, negative = inhibition, actives largely listed as inhibitors | 340,000 tested, 0.05% active; active means well fitted inhibition curve with a large enough effect in the signal ratio, with a control signal flat, not every such curve was filed as active; inconclusive means small, poorly fitted or top-dose-only effect, or effect the other way, or a change in a side signal; the % refers to the signal ratio;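 further: potency means the concentration at half of the fitted maximal effect; plate controls were basal doxycycline-induced cells for no effect and cells given 10 µM MG132 for full effect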
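Doxycycline induced both beetle luciferases in TMD8 lymphoma cells; IKK-driven degradation limits the IkappaBalpha-fused green signal, while red luminescence normalises for cell number and nonspecific effects. Compounds tested up to 46 uM, 4 hrs.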
DT40 TDP1 no CPT – qHTS for Inhibitors of human tyrosyl-DNA phosphodiesterase 1 (TDP1): qHTS in cells in absence of CPT; DT40 Tdp1-/- hTDP1 cells, no CPT, ATP luminescence, 48 h; Potency, µM (series often up to 46.2 µM), for the others: top-dose activity change, negative = growth inhibition, actives largely listed as inhibitors; 420,000 tested, 15% active; AID 686978, 2013; further: potency means the concentration at half of the fitted maximal effect; on the % scale 0 is the no-effect control and ±100 the full control effect; nearly all actives have a fitted effect of over 55% in size
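Camptothecin absent (DMSO only). Human TDP1-complemented DT40 knockout cells, 400 cells/well, 37 °C for minimum 48 hr; ATP measured via CellTiter-Glo, 30 min dark incubation, luminescence.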
MCF10A rereplic – induces DNA re-replication in MCF 10a normal breast cells. MCF 10A DNA re-replication, Hoechst nuclear intensity, 48 h. Potency, µM (top dose mostly 46.1 µM), for the others: at the top dose activity, positive = re-replication, actives largely listed as activators. 350,000 tested, 2.9% active. AID 624296; further: potency means the concentration at half of the fitted maximal effect; % of control where 0% means no effect; nearly all actives have a fitted effect of over 50% in size
IL-1B inflam inh – inflammasome signaling inhibition, IL-1 beta readout. AID 743279. THP-1 LPS/ATP IL-1B secretion, AlphaLISA, 16 h; hits give low values. activity change, % at 57.5 µM. 360,000 tested, 4.7% active; in the data active means activity change below about -50%; inconclusive means mostly about -30% to -49%; further: on the % scale 0 is the no-effect control and ±100 the full control effect
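Secreted IL-1B measured by AlphaLISA bead assay after 16 h compound exposure of THP-1 cells; compounds (final up to 57.5 uM) added 1 h before LPS (250 ng/mL) and ATP (1.25 mM) stimulation; lower signal means less secretion.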
SW480 rereplic – DNA re-replication induction in SW480 cells; Potency, µM (highest dose often 46.1 µM), without a hit: at the top dose re-replication activation, hits mostly activators; SW480 DNA re-replication, Hoechst DNA content imaging, 48 h; 340,000 tested, 1.8% active; AID 624297; further: potency means the concentration at half of the fitted maximal effect; % of control where 0% means no effect; nearly all actives have a fitted effect of over 55% in size
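Image-based DNA-content assay: after two days of treatment, nuclei were labelled with the DNA dye Hoechst and imaged, and hits were compounds raising the count of nuclei showing high fluorescence intensity.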
The depositor's hits bear a star; i = inactive; u = inconclusive; x = no result given; [ ] = another dose, or the depositor's remark. Unless noted, the call rests on the fitted dose curve; in most records, active means well fitted curve in the direction sought with a large enough effect; inconclusive means small, poorly fitted or top-dose-only effect, or another doubt; inactive means no such curve, though single readings can be large; an effect the other way counts as inactive or inconclusive.

SMILES	TDP1 cell CPT	Chronic BCR inh	DT40 TDP1 no CPT	MCF10A rereplic	IL-1B inflam inh	SW480 rereplic
Cc1cc2oc(C(=O)Nc3ccc(S(=O)(=O)N4CCC(C)CC4)cc3)cc(=O)c2cc1C	-3.4%	x	-7.9%	x	x	x
COc1ccc(-c2cc(C(=O)NCCc3ccc(OC)c(OC)c3)c3ccccc3n2)cc1	18.4µM*	x	11.6µM*	x	x	x
CC(=O)c1ccc(OCC(=O)OCC(=O)c2ccc(S(=O)(=O)N3CCCCC3)cc2)cc1	-6.4%	x	-3.5%	x	-3.0	x
CCc1ccc(CN2CCC(Oc3ccc(C(=O)N4CCCCC4)cc3)CC2)cc1	u	-4.9%	14.6µM*	1.9%	i	u
CCN(CC)C(=O)[C@H]1C[C@H](CC(=O)NCCN2CCOCC2)C(=O)N2CCc3c([nH]c4cc(CCC(=O)N(C)C)ccc34)[C@]12C	-0.3%	0.5%	-5.8%	22.9%	-9.8	-45.0%
Cc1ccc2c(c1)c1nnc(SCC(=O)N3CCCc4ccccc43)nc1n2CC(=O)O	-29.4%	-27.6%	-25.2%	0.5%	14.1	-32.0%
O=C(CN(C1CCCCC1)S(=O)(=O)c1ccccc1)NCc1cccnc1	-17.8%	-1.9%	-20.9%	0.1%	5.6	0.4%
COc1ccc(C2CC(=O)N(C)c3ccccc3S2)cc1OC (configuration not stated)	20.6µM*	u	u	u	-14.4	-0.9%
CCOC(=O)C1=C(NC(=S)NC(=O)c2ccccc2)c2ccccc2CC1C(C)C (configuration not stated)	u	20.9%	23.1µM*	u	-18.8	u
CCCN1CCC(C(=O)NC(c2ccc(Cl)cc2)c2ccsc2)CC1 (configuration not stated)	u	x	2.91µM*	x	u	x
O=C1ON=C(c2ccc(Cl)cc2)/C1=C/c1ccc(O)cc1	7.31µM*	u	11.6µM*	u	-102.0*	4.0%
CC(C)OC(=O)c1c(NC(=O)c2cccs2)sc2c1CCCC2	-25.3%	0.3%	-20.9%	16.4µM*	-7.2	10.2%
NC(=O)c1cc[n+](CC(=O)NC(=O)Nc2ccccc2)cc1	4.0%	u	4.0%	2.3%	24.3	-12.6%
Cc1c(CC(=O)NC(C)C)c(=O)oc2cc3c(cc12)CCC(C)(C)O3	20.6µM*	-2.7%	u	4.0%	-8.5	-2.0%
COc1ccc(C2=Nn3c(nnc3-c3ccccc3)SC2)cc1OC	-25.6%	u	-10.6%	u	0.8	7.1%
O=C1NC(=S)S/C1=C\C=C\c1ccc([N+](=O)[O-])o1	1.64µM*	u	2.31µM*	30.0%	-98.3*	u
Cc1ccc(CNC(=O)c2ccc3nc(SCc4ccc(F)cc4)[nH]c3c2)cc1	14.6µM*	x	13µM*	x	x	x
O=C(/C=C/c1ccc(F)cc1)NC(=S)Nc1ccccc1C(=O)NC1CCCCC1	16.4µM*	28.6%	13µM*	u	-2.5	u
CC(C)CC(=O)NC(NC(=S)Nc1cccc2cccnc12)C(Cl)(Cl)Cl (configuration not stated)	8.2µM*	-3.3%	8.2µM*	-1.3%	-19.0	3.9%
N[C@@H](CO)C(=O)NNCc1ccc(O)c(O)c1O	x	x	x	-0.3%	x	-0.3%
CCN(CC)c1ccc(C=NNc2ccc([N+](=O)[O-])cn2)cc1	20.6µM*	x	u	-13.1%	7.1	u
Cc1ccc(Nc2c(-c3cccc(Cl)c3)nc3cccc(C)n23)cc1	u	x	16.4µM*	x	x	x
COc1ccc2[nH]cc(CCNC(=O)Nc3ccccc3C)c2c1	26.4%	u	-7.0%	1.0%	-0.3	1.3%
Cc1ccc(S(=O)(=O)N2CCC(=O)N([C@H](COC(=O)Nc3ccccc3)Cc3ccccc3)CC2)cc1	u	x	18.4µM*	x	-10.0	x
Cc1ccsc1/C=C/c1ccc2ccccc2n1	u	u	u	u	-20.2	-1.9%
SMILES	TDP1 cell CPT	Chronic BCR inh	DT40 TDP1 no CPT	MCF10A rereplic	IL-1B inflam inh	SW480 rereplic
COc1ccccc1N1CCN(C(=O)Cn2c(=O)nc(-c3ccccc3)c3ccccc32)CC1	u	x	14.6µM*	x	x	x
CCOc1cccc(C(=O)Nc2ccc3c(c2)OCCO3)c1	-9.0%	u	u	-0.8%	-13.6	-2.5%
COc1ccccc1-c1nnc(SCc2nc3ccccc3s2)n1C	-11.4%	-1.4%	0.8%	1.1%	1.2	-6.7%
CC(C)(C)OC(=O)N1CCC(c2c(C(=O)O)cnn2-c2ccc(F)cc2F)CC1	-1.9%	x	-3.5%	x	x	x
COc1ccc2nc(NC(=O)CNS(=O)(=O)c3cccs3)sc2c1	-6.8%	-24.1%	-10.9%	-1.3%	-21.6	-2.4%
O=C(Cn1ncc2c1-c1ccccc1OC2)N1CCN(c2ccccc2)CC1	-29.9%	x	16.4µM*	x	x	x
O=C(CCn1c(=O)c2ccccc2n(Cc2cccc(F)c2)c1=O)NCc1ccc2c(c1)OCO2	-24.3%	x	-27.1%	x	x	x
COc1ccc(C(C(=O)NC2CCCCC2)n2c(=O)c(-c3ccco3)nc3ccccc32)cc1 (configuration not stated)	u	x	25.9µM*	x	-6.6	x
CC(C)c1ccc(NC(=O)c2ccc3c(c2)CCN3S(C)(=O)=O)cc1	20.6µM*	-7.1%	8.2µM*	3.8%	-29.1	13.1%
Cc1ccc(Nc2c(-c3ccc(N4CCOCC4)cc3)nc3cccc(C)n23)cc1	23.1µM*	x	23.1µM*	x	x	x
COc1ccc(/C(N)=N/OC(=O)N2CCOCC2)cc1	u	-13.9%	20.6µM*	20.6µM*	0.0	u
CCC(CO)Nc1ncnc2c1cnn2-c1ccc(C)cc1 (configuration not stated)	-6.2%	u	-28.2%	x	x	x
O=C(Nc1ccc(C(F)(F)F)cc1)C1CC(=O)N(c2ccc3c(c2)OCCO3)C1 (configuration not stated)	-14.7%	u	-16.2%	-10.0%	3.3	-3.0%
CC1=C(C#N)C(C(F)(F)F)(C(F)(F)F)N=C(c2ccco2)N1	u	2.6%	16.4µM*	-3.6%	-12.8	-0.8%
O=C(Nc1cc(NC(=O)c2ccccc2Cl)ccc1Cl)c1ccccc1	u	x	20.6µM*	x	x	x
Cc1ccc(-n2nnc3c(=O)oc4ccccc4c32)cc1	5.8µM*	-3.6%	20.6µM*	1.0%	13.7	-2.0%
CCOC(=O)N1CCc2c(sc3c2c(=O)n(CCc2ccccc2)c(=O)n3Cc2cc(C)ccc2C)C1	-5.9%	x	-7.2%	x	x	x
